Consider 26 compounds from PubChem BioAssay (NCATS).

Molecules are shown by their SMILES. Values without a mark were called inactive. Inconclusive results are not listed. The source made the active and inactive calls. The call rests on the fitted dose curve; in most records, active means well fitted inhibition curve with a large enough effect; inconclusive means small, poorly fitted or top-dose-only effect; inactive means flat fitted curve, though single readings scatter.

Assay [1] concerns the target Glutathione peroxidase 1 (Homo sapiens) (UniProt P07203). Description: Primary qHTS Assay for Inhibitors of Recombinant Selenoprotein Glutathione Peroxidase 1 (GPX1) (AID 1845191). Further: nearly all actives have a fitted effect of over 65% in size. On activity, negative = inhibition: on the % scale 0 is the no-effect control and ±100 the full control effect. A digest of the protocol:
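GPX1 10 nM, GR 100 nM, GSH 1 mM, NADPH 0.5 mM, CHP 0.5 mM (final). 30-min cpd preincubation, RT. Ex340/Em450 read t=0, t=15 min.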
(Quantitative high-throughput screening tests each substance at several concentrations.)

The target of assay [2] is Phospholipid hydroperoxide glutathione peroxidase GPX4 (Homo sapiens) (UniProt P36969). The assay can be described thus: Primary qHTS Assay for Inhibitors of Recombinant Selenoprotein Glutathione Peroxidase 4 (GPX4) (AID 1845192). Further: nearly all actives have a fitted effect of over 65% in size. On activity change, negative = inhibition: series mostly up to about 50 µM; on the % scale 0 is the no-effect control and ±100 the full control effect. The method in brief:
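qHTS, GR-coupled: GPX4 200 nM + cpd 30 min RT → GSH 1 mM, NADPH 0.5 mM, GR 100 nM → CHP 0.5 mM start; fluor 340/450 at t0 and t15 min; no-enzyme wells as control.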

For assay [3], the target named is Luciferin 4-monooxygenase (Photinus pyralis) (UniProt P08659). The assay can be described thus: Primary firefly luciferase (FLuc) qHTS assay for identification of artifact compounds. (AID 1845220). Further: nearly all actives have a fitted effect of over 60% in size. Further: potency means the concentration at half of the fitted maximal effect.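 On activity change, negative = inhibition: series mostly up to about 54 µM; plate controls were DMSO vehicle for no effect and no enzyme for full effect.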 The method in brief:
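In this counter-screen for luciferase artifacts, test compounds met substrate (10 uM each luciferin and ATP) before 10 nM enzyme started the reaction. Light output was measured 5 min later.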

Phospholipid hydroperoxide glutathione peroxidase GPX4 (Homo sapiens), sequence (P36969 whole entry, looked up): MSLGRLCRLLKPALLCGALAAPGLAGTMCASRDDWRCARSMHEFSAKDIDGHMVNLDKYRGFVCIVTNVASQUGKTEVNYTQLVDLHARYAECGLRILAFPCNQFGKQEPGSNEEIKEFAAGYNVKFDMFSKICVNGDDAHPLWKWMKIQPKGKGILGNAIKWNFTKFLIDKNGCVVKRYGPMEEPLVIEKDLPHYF
Glutathione peroxidase 1 (Homo sapiens), sequence (P07203 whole entry, looked up): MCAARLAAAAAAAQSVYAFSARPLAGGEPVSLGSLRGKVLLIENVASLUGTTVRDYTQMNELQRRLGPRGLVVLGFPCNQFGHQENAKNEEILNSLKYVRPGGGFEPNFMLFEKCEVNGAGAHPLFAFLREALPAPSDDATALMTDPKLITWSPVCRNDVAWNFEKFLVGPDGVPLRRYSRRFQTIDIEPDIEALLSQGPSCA

On to `COC1=CC(=O)O[C@@H](/C=C/c2ccccc2)[C@@H]1O`, for which the Potency entry in assay [1], in assay [2] and in assay [3] was “inactive” each time.

For `Clc1ccc2c(c1)C1=NCCN1c1c(-c3noc(C4CC4)n3)ncn1-2`, the Potency result in assay [1], in assay [2] and in assay [3] was “inactive” throughout.

Take `CC(=O)O[C@@]1(C)C[C@@H](O)[C@]2(O)C=CO[C@@H](O[C@@H]3O[C@H](CO)[C@@H](O)[C@H](O)[C@H]3O)[C@@H]21`: the Potency entry in assay [1], in assay [2] and in assay [3] was “inactive” throughout.

On to `CN1C(=O)c2ccccc2-n2c(nc3ccccc3c2=O)/C1=C/c1ccccc1`, for which the Potency result in assay [1], in assay [2] and in assay [3] was “inactive” throughout.

Turning to `C[C@H]1CC[C@@]2(OC1)O[C@H]1CC3C4CC=C5C[C@H](O)C[C@@H](O[C@@H]6O[C@@H](C)[C@H](O)[C@@H](O)[C@H]6O[C@@H]6O[C@@H](C)[C@H](O)[C@@H](O)[C@H]6O)[C@]5(C)C4CC[C@]3(C)[C@H]1[C@@H]2C` (stereo partly drawn), the Potency entry in assay [1], in assay [2] and in assay [3] was “inactive” in each case.

Turning to `COc1cc(CC(COC2OC(CO)C(O)C(O)C2O)c2cc(/C=C/CO)cc(OC)c2O)ccc1O` (stereo not drawn), the Potency entry in assay [1], in assay [2] and in assay [3] was “inactive” each time.

As to `CC1CCC2(C)C(CC(O)C(O)C23CO3)C1(C)CCC1=CC(=O)OC1O` (stereo not drawn), the Potency result in assay [1], in assay [2] and in assay [3] was “inactive” each time.

As to `C/C=C(\C)C(=O)O[C@H]1[C@@H](O[C@]2(COC(=O)CC(C)C)O[C@H](COC(=O)C(C)C)[C@@H](OC(C)=O)[C@@H]2O)O[C@H](COC(C)=O)[C@@H](O)[C@@H]1O`, the Potency result in assay [1] and in assay [2] was “inactive” in each case. Moreover, the Potency in assay [3] is 4.46 µM (active).

Regarding `C=C(C)[C@@H]1CC[C@](C)(O)[C@@H](OC(=O)c2ccccc2)C1`, the Potency result in assay [1], in assay [2] and in assay [3] was “inactive” each time.

For the compound `COc1cc(C2Oc3c(OC)cc(CCCO[C@@H]4O[C@H](CO)[C@@H](O)[C@H](O)[C@H]4O)cc3C2CO)ccc1O` (stereo partly drawn), the Potency entry in assay [1], in assay [2] and in assay [3] was “inactive” in each case.

For the compound `C=C(C)C(=O)O[C@H]1C[C@@](C)(OC(C)=O)[C@@]2(O)CC[C@@](C)(O)[C@H](OC(C)=O)[C@@]23OC(=O)C(COC)=C13`, the Potency result in assay [1], in assay [2] and in assay [3] was “inactive” throughout.

For the compound `C/C(=C/CO)CC[C@@H]1[C@@]2(C)CCC[C@](C)(C(=O)O)C2CC[C@@]1(C)O` (stereo partly drawn), the Potency result in assay [1], in assay [2] and in assay [3] was “inactive” throughout.

On to `C=CC(C)(O)CC/C=C(/C)C(=O)OC1C(OC2OCC(OC3OC(CO)C(O)C(O)C3O)C(OC3OCC(O)C(OC4OC(C)C(O)C(O)C4O)C3O)C2O)COC(OC(=O)C23CCC(C)(C)CC2C2=CCC4C5(C)CCC(OC6OC(CO)C(OC7OC(CO)C(O)C(OC8OCC(O)C(O)C8O)C7O)C(O)C6O)C(C)(C)C5CCC4(C)C2(C)CC3O)C1O` (stereo not drawn), for which the activity, negative = inhibition in assay [1] is -7.71% [at 9.52 µM]. Besides, the outcome in assay [2] was “inactive [at 9.73 µM]”. The activity change, negative = inhibition in assay [3] is 3.07% [at 6.45 µM].

For the compound `O=C(c1ccc(F)cc1)C1CCN(CCn2c(=O)nc3n(c2=O)CCCC3)CC1`, the Potency entry in assay [1], in assay [2] and in assay [3] was “inactive” each time.

Turning to `CC(=O)OC[C@@]12[C@H](O)C[C@@H](C)[C@]3(C[C@@H](c4ccoc4)OC3=O)[C@H]1C[C@H](O)C[C@]21CO1`, the Potency result in assay [1], in assay [2] and in assay [3] was “inactive” in each case.

Consider `COC(=O)C1=CO[C@@H](O[C@@H]2O[C@H](CO)[C@@H](O)[C@H](O)[C@H]2O)[C@@H]2[C@@H](C)[C@@H](O)C[C@H]12`, for which the Potency result in assay [1], in assay [2] and in assay [3] was “inactive” throughout.

As to `COC1CCCC/C(C)=C/C2C=C(C)C(C)C3C(CC(C)C)NC(=O)C23C(=O)C1` (stereo not drawn), the Potency result in assay [1], in assay [2] and in assay [3] was “inactive” throughout.

`CC(C)CC(=O)n1cc(C(N)=O)c(=O)cc1C(O)c1ccccc1` (stereo not drawn): the Potency result in assay [1], in assay [2] and in assay [3] was “inactive” in each case.

With `CON(C)C(=O)N1N=C(c2cc(F)ccc2F)S[C@@]1(CCCN)c1ccccc1`, the Potency result in assay [1], in assay [2] and in assay [3] was “inactive” throughout.

With `COC(=O)c1ccc(O[C@@H]2O[C@H](CO)[C@@H](O)[C@H](O)[C@H]2O)c(OC)c1`, the Potency result in assay [1], in assay [2] and in assay [3] was “inactive” throughout.

In the case of `O=C(O[C@@H]1O[C@H](CO)[C@@H](O)[C@H](O)[C@H]1O)c1c(O)cc(O)cc1/C=C/c1ccccc1`, the Potency entry in assay [1], in assay [2] and in assay [3] was “inactive” throughout.

For the compound `C=C1CCC(OC(C)=O)C2(C)CC3(O)OC(=O)C(C)=C3CC12` (stereo not drawn), the Potency entry in assay [1], in assay [2] and in assay [3] was “inactive” each time.

For `CCC(C)(O)C(O)C(=O)OCc1ccc(O[C@@H]2O[C@H](CO)[C@@H](O)[C@H](O)[C@H]2O)cc1` (stereo partly drawn), the Potency entry in assay [1], in assay [2] and in assay [3] was “inactive” each time.

As to `CC1CCC2(NC1)OC1C(=O)C3C4CCC5CC(O[C@@H]6O[C@H](CO)[C@@H](O)[C@H](O)[C@H]6O[C@@H]6O[C@@H](C)[C@H](O)[C@@H](O)[C@H]6O)CCC5(C)C4CCC3(C)C1C2C` (stereo partly drawn), the Potency result in assay [1], in assay [2] and in assay [3] was “inactive” each time.

With `CC1(C)CC2C3=CCC4C5(C)CCC(OC6OC(C(=O)O)C(O)C(O)C6OC6OC(CO)C(O)C(O)C6OC6OC(CO)C(O)C(O)C6O)C(C)(CO)C5CCC4(C)C3(C)CCC2(C)C(OC2OCC(O)C(OC3OC(CO)C(O)C(O)C3O)C2O)C1O` (stereo not drawn), the activity, negative = inhibition in assay [1] was -11.2% [at 9.52 µM]. The results for the activity change, negative = inhibition in assay [2] and in assay [3] were -2.61% [at 9.73 µM] and -3.45% [at 11.6 µM], respectively.

Regarding `COc1cc([C@H]2OC[C@]3(OC(C)=O)[C@@H](c4ccc(O[C@@H]5O[C@H](CO)[C@@H](O)[C@H](O)[C@H]5O)c(OC)c4)OC[C@H]23)ccc1O`, the Potency entry in assay [1], in assay [2] and in assay [3] was “inactive” in each case.
